For seven sequences, PBM binding z-score results are on record in the supplement of paper PMC6555819.

Experiment in all cases: PBM binding z-score (relative to random genomic background probes); higher = stronger binding; sequences stand for … in GC…GCGATTGACAGCGTAGAATGAAGG
The subject of assay [1] is FXR:RXRa (NR concentration 270 nM, RXRa partner concentration 90 nM). Summed up: (§1)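 On custom Agilent 4×180K arrays, double-stranded probes with 34-nt variable regions carried direct-repeat seeds, single-nucleotide variants, half-site ablations or random human genomic background. Ligand-free nuclear receptor dimers were applied for 1 h, and binding was read with antibodies against each partner (one per run). Binding z-scores come from regression-normalized fluorescence, with the random background probes as reference.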

Assay [2] deals with LXRa:RXRa (NR concentration 270 nM, RXRa partner concentration 90 nM). Summed up: as §1
The test system of assay [3] is LXRa homodimer (NR concentration 270 nM). Summed up: as §1
Assay [4] has as its system LXRb:RXRa (NR concentration 270 nM, RXRa partner concentration 90 nM). Summed up:
as §1

Assay [5] has as its system LXRb homodimer (NR concentration 270 nM). The method, boiled down:
as §1

Assay [6] relates to PPARa:RXRa (NR concentration 270 nM, RXRa partner concentration 90 nM). The method, boiled down: as §1
In assay [7] the test system is PPARg:RXRa (NR concentration 180 nM, RXRa partner concentration 90 nM). Summed up:
as §1

Assay [8] relates to PPARg:RXRa 270nM:90nM, anti-RXR (NR concentration 270 nM, RXRa partner concentration 90 nM). The method, boiled down:
as §1

Assay [9] concerns PPARg:RXRa 30nM:10nM, anti-RXR (NR concentration 30 nM, RXRa partner concentration 10 nM). The method, boiled down: as §1
The test system of assay [10] is PPARg:RXRa 90nM:30nM, anti-RXR (NR concentration 90 nM, RXRa partner concentration 30 nM). Summed up: as §1
The test system of assay [11] is PPARg:RXRa DBDmut IVT, anti-RXR (DBD mutation: RXRa K156A/R161A, NR concentration 270 nM, RXRa partner concentration 90 nM). The method, boiled down:
as §1

The test system of assay [12] is PPARg:RXRa IVT, anti-PPARg (NR concentration 270 nM, RXRa partner concentration 90 nM). The method, boiled down:
as §1

The subject of assay [13] is PPARg DBDmut:RXRa IVT, anti-PPARg (DBD mutation: PPARg1 K132A/R137A, NR concentration 270 nM, RXRa partner concentration 90 nM). Summed up: as §1
Assay [14] relates to PPARg DBDmut IVT, anti-PPARg (DBD mutation: PPARg1 K132A/R137A, NR concentration 270 nM). Summed up:
as §1

For assay [15], the system named is PPARg homodimer (NR concentration 180 nM). Summed up: as §1
Assay [16] deals with PXR:RXRa (NR concentration 270 nM, RXRa partner concentration 90 nM). Summed up: as §1
The subject of assay [17] is PXR homodimer (NR concentration 270 nM). The method, boiled down: as §1
Assay [18] has as its system RARa:RXR (NR concentration 270 nM, RXRa partner concentration 90 nM). The method, boiled down: as §1
Assay [19] concerns RARa homodimer (NR concentration 270 nM). The method, boiled down:
as §1

Assay [20] relates to RARb:RXRa (NR concentration 270 nM, RXRa partner concentration 90 nM). The method, boiled down:
as §1

With TCTAGCAGGCCAGAAGGTCACTCAAGAGGTACGG, the PBM binding z-score in assay [1] was 1.61; in [2], 2.17; in assay [3] it was 0.0558; in assay [4], 1.8; in assay [5], -0.711; in assay [6] it was 3.04. In addition, the PBM binding z-score stood at 1.46 in assay [7]; 2.86 in assay [8]; 2.27 in [9]; 2.71 in [10]; 1.1 in assay [11]; 0.932 in assay [12]. Also, the PBM binding z-score in assay [13] was -0.221; in assay [14] it was -1.25; in [15], 2.43; in [16], 2.79; in assay [17] it was -0.00251; in assay [18], 3.63. For the same sequence, the values for the PBM binding z-score in [19] and in [20] were -0.201 and 3.28, respectively.

Take TCTAGCATGCCAGAGGGTCACTCAAGAGGTACGG: the PBM binding z-score in assay [1] is 0.892; in [2], 0.929; in [3], -0.463; in assay [4], 1.43; in assay [5] it was -1.1; in assay [6], 2.5. The PBM binding z-score in assay [7] came out at 1.02; in assay [8] it was 1.69; in assay [9], 1.89; in assay [10] it was 1.76; in assay [11] it was 0.74; in assay [12], 0.403. The PBM binding z-score in assay [13] was -0.182; in assay [14], -1.1; in [15] it was 0.757; in assay [16], 1.74; in assay [17], -0.449; in assay [18], 2.86. The PBM binding z-score in assay [19] is -0.513; in [20] it was 2.11.

In the case of ATATGTATGTTATCGGGTCATTCAGTTTGCGCAT, the PBM binding z-score in assay [1] is 1.97; in assay [2], 2.23; in [3], 0.86; in [4] it was 2.38; in assay [5], 1.09; in assay [6] it was 3.32. For the same sequence, the PBM binding z-score came out at 2.67 in assay [7]; 2.71 in [8]; 0.938 in assay [9]; 2.09 in [10]; 4.28 in assay [11]; 4.3 in assay [12]. The PBM binding z-score in assay [13] was 1.17; in [14], 1.83; in assay [15] it was 1.39; in assay [16], 3.37; in [17] it was 6.74; in [18], 2.59. Also, the PBM binding z-score in assay [19] was 1.05; in assay [20], 1.98.

Consider CCTATTAGTTGACCATAAGGGCAAACGAAGCTCG, for which the PBM binding z-score in assay [1] amounted to 1.04; in assay [2], 0.336; in [3], 0.545; in assay [4], 0.644; in assay [5], 0.599; in [6], 0.695. Moreover, the PBM binding z-score was found to be 0.426 in assay [7]; 0.45 in assay [8]; 0.0598 in [9]; 0.284 in assay [10]; 0.266 in assay [11]; 0.555 in assay [12]. Besides, the PBM binding z-score in assay [13] is 0.151; in assay [14], 0.588; in assay [15] it was 1.58; in assay [16], 0.75; in [17] it was 0.863; in assay [18], 1.02. For the same sequence, the PBM binding z-score in assay [19] is 1.31; in assay [20] it was 1.52.

For the sequence CCTACTGGGCCACGAAAGGTCATTGATTCAGTGA, the PBM binding z-score in assay [1] stood at 3.58; in assay [2], 5.34; in assay [3] it was 4.9; in assay [4], 4.15; in [5], 0.552; in assay [6] it was 4.58. The PBM binding z-score in [7] was found to be 4.57; in [8], 5.08; in assay [9], 2.53; in assay [10], 4.4; in [11], 5.99; in assay [12] it was 5.95. Besides, the PBM binding z-score in assay [13] was 0.883; in [14], -0.339; in assay [15], 4.26; in [16], 5.45; in assay [17], 2.06; in assay [18], 5.9. The figures for the PBM binding z-score in assay [19] and in assay [20] were 1.7 and 4, respectively.

In the case of TCTGCGAGGTCAACGATGGTCAGCTAATCTGCTA, the PBM binding z-score in [1] was determined as 6.96; in assay [2], 5.84; in [3], 1.07; in assay [4] it was 4.75; in assay [5] it was 1.01; in [6] it was 5.65. In addition, the PBM binding z-score was 5.8 in assay [7]; 6.12 in [8]; 3.37 in assay [9]; 4.91 in assay [10]; 3.66 in [11]; 4.67 in assay [12]. In addition, the PBM binding z-score turned out to be 0.567 in assay [13]; 1.25 in [14]; 3.27 in assay [15]; 5.4 in [16]; 1.03 in [17]; 5.37 in assay [18]. Further, the PBM binding z-score amounted to 0.126 in assay [19] and 5.18 in [20].

On to TCTTGTAGACCAACAGGAGGTTAAGAAAGATCGA, for which the PBM binding z-score is -0.287 in [1]; 1.22 in [2]; 0.0855 in [3]; 0.717 in assay [4]; -0.453 in [5]; 1.15 in assay [6]. Further, the PBM binding z-score in assay [7] came out at 0.068; in assay [8] it was 1.3; in assay [9] it was 2.69; in assay [10] it was 1.81; in assay [11] it was 1.42; in assay [12], 0.757. For the same sequence, the PBM binding z-score was -0.365 in [13]; 0.137 in assay [14]; -0.0799 in assay [15]; 0.757 in [16]; 0.175 in [17]; 0.783 in assay [18]. Further, the PBM binding z-score was -0.189 in assay [19] and 0.416 in assay [20].
